Cycloheximide cs – Cycloheximide Counterscreen for Small Molecule Inhibitors of Shiga Toxin | AID 2314, 2010 | hit rate 12% among 300,000 | cell reporter, cycloheximide protein synthesis inhibition counterscreen | max response, %; in the data active = max response mostly above about 13%, no sharp cut-off; inactive = mostly below about 14%; also: read at 38.3 µM for the half of the compounds with a filed dose; 0% is about no effect
NS1 function inh – qHTS Assay for Inhibitors of Influenza NS1 Protein Function; hit rate 0.4% among 270,000; Potency, µM (doses to about 46.1 µM), inactives show at the top dose activity, positive = more growth; AID 2326, 2010; calls by dose curve; also: potency is read from the fitted curve at half-maximal effect; actives are rising curves; nearly all actives have a fitted effect of over 50% in size
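Growth recovery, yeast-based: influenza A NS1 expressed in S. cerevisiae causes slow growth, and suppressors are detected by OD600. The parent strain without NS1 is used as positive control.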
Pf growth 96h – Primary qHTS for delayed death inhibitors of the malarial parasite plastid, 96 hour incubation | hit rate 6.9% among 320,000 | P. falciparum luciferase reporter growth, 96 h | Potency, µM (titrated, usually from 28.7 µM), for the others: at the top dose activity change, negative = inhibition, actives largely listed as inhibitors | AID 504834, 2011; also: potency is read from the fitted curve at half-maximal effect; % is scaled to controls: 0 for no effect and ±100 for the full control effect
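Compounds incubated with erythrocytes infected by luciferase-expressing P. falciparum (2% hematocrit, 0.05% parasitemia final) for 96 hours, 37 C in 5% CO2. Growth inhibition scored as decreased luciferase luminescence.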
Pf growth 48h – Primary qHTS for delayed death inhibitors of the malarial parasite plastid, 48 hour incubation; hit rate 5.9% among 310,000; Potency, µM (titrated, usually from 28.7 µM), for inactives: at the top dose activity change, negative = inhibition, most hits filed as inhibitors; P. falciparum luciferase growth in erythrocytes, 48 h; also: potency is read from the fitted curve at half-maximal effect; % is scaled to controls: 0 for no effect and ±100 for the full control effect
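Growth was read as firefly luciferase luminescence after a 48 h, 37 C, 5% CO2 exposure of compounds to reporter-bearing P. falciparum cultures (0.1% parasitemia, 2% hematocrit final) in Albumax-supplemented RPMI 1640.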
Shiga toxin inh – A qHTS for Small Molecule Inhibitors of Shiga Toxin; inhibition, % at 38.7 µM; Vero cells, Shiga toxin protein synthesis inhibition reporter; hit rate 9.2% among 290,000; in the data active = inhibition mostly above about 28%, no sharp cut-off; inactive = mostly below about 43%; also: 0% is about no effect
* hit, by the source's call; i = inactive; ? = inconclusive; / = no result shown; + = active, no number; [ ] = remark or other dose. An excerpt weighted towards active compounds, which were near 21% of everything screened. Unless noted, calls follow the shape of the dose curve; as a rule, active = well fitted inhibition curve with a large enough effect; inconclusive = small, poorly fitted or top-dose-only effect, or another doubt; inactive = no such curve, though single readings can be large or run the other way.

SMILES | Cycloheximide cs | NS1 function inh | Pf growth 96h | Pf growth 48h | Shiga toxin inh
N#C/C(=C\c1coc2ccc(O)cc2c1=O)C(=O)Nc1nc2ccccc2s1 | 32* | 8% | 56% | 42% | 86*
C/C(CC(=O)NC1CCCCC1)=N\NC(=O)COc1ccc(C)cc1Br | 6 | / | 64% | ? | 1
CSc1ccc(CN2CCN(Cc3ccccc3)C(CCO)C2)cc1 (stereo unspecified) | -3 | 0% | 12µM* | -8% | 14
Clc1cccc(NC2=NCCC2)c1 | 0 | -5% | / | 8% | -12
CCOC(=O)C1(Cc2ccccc2)CCCN(Cc2ccccn2)C1 (stereo unspecified) | -5 | 3% | -93% | 7% | 22
CCCn1c(NC(=O)c2ccc(C)cc2)nc2ccccc21 | 17* | -18% | ? | ? | 42*
Cc1ccc(C(=O)NCCSc2ccc(Cl)cc2)cc1[N+](=O)[O-] | 6 | ? | 4.1µM* | 13µM* | 4
O=C(NCc1ccccc1)c1ccccc1C(=O)c1ncc[nH]1 | -3 | 2% | ? | 8% | 11
CSc1ccccc1NC(=O)CN(c1ccccc1Br)S(C)(=O)=O | -2 | 5% | -11% | 0% | -7
CC[C@H](C)[C@H](NC(=O)[C@H](Cc1ccccc1)NC(=O)[C@H](C)NC(=O)[C@H](CC(=O)O)NC(=O)[C@H](CCCCN)NC(=O)[C@H](CO)NC(=O)[C@@H]1CCCN1C(=O)[C@@H]1CCC(=O)N1)C(=O)NCC(=O)N[C@@H](CC(C)C)C(=O)N[C@@H](CCSC)C(N)=O | 6 | / | / | / | -8
O=C(/C=C/c1ccc(Cl)cc1)NC(=S)Nc1ccccc1C(=O)O | 1 | -41% | 8% | 1% | 17
COc1ccccc1NC(=O)c1cc2c(CO)cnc(C)c2oc1=Nc1cccc(C(N)=O)c1 | 2 | 3% | ? | -15% | -7
CCC1CCCCN1CCNS(=O)(=O)c1ccc2c(c1)oc(=O)n2C (stereo unspecified) | 6 | 3% | -20% | 10% | -2
Cc1ccccc1NC(=O)/C(C#N)=C\c1cccnc1 | -2 | 18% | 15% | 6% | -3
C/C(=N/NS(=O)(=O)c1ccc(Cl)cc1)c1cccc(NC(=O)c2ccncc2)c1 | 6 | -7% | 0% | ? | -1
CC1CCCC(C)N1C(=O)CSc1nnc(CSc2ncccn2)n1C (stereo unspecified) | -4 | -5% | 10µM* | -6% | 12
Cc1ccccc1CNC(=O)CN(c1ccccc1Cl)S(C)(=O)=O | 3 | 24% | ? | 3% | 4
COc1ccc(COC(=O)C2=C(C)NC(=O)NC2c2ccccc2F)cc1 (stereo unspecified) | -5 | -1% | 0% | -11% | /
S=c1nc(C2CCCCC2)[nH]c2ccccc12 | -2 | 3% | 2.3µM* | -13% | 25
Cn1c2ccccc2c2cnn(CC(=O)N3CCCCC3)c(=O)c21 | 17* | -4% | 28% | 15% | 30
Cn1nnnc1Sc1ncnc2scc(-c3ccc(F)cc3)c12 | -6 | -17% | ? | 0% | 19
Cc1ccc(CNC(=O)C2COc3ccccc3O2)cc1 (stereo unspecified) | 26* | -2% | 35% | 26% | 35
Cc1ccc(-c2csc3nc(SCC(N)=O)n(Cc4ccccc4)c(=O)c23)cc1 | -2 | 25% | 10% | 13µM* | -15
CCCCn1nc(C(=O)Nc2ccc3c(c2)OCCO3)c2ccccc2c1=O | / | / | 6.6µM* | ? | /
Fc1ccc(-c2nnc3ccc(N4CCCC4)nn23)cc1 | -7 | -37% | -14% | -3% | -11
SMILES | Cycloheximide cs | NS1 function inh | Pf growth 96h | Pf growth 48h | Shiga toxin inh
C=CC[N@@+]12CC[C@]34c5ccccc5N5/C=C6\C7N(/C=C(\C53)[C@@H](C[C@@H]41)/C(=C/CO)C2)c1ccccc1[C@@]71CC[N@@+]2(CC=C)C/C(=C\CO)[C@@H]6C[C@@H]12 (stereo partly specified) | / | / | -14% | ? | /
O=C(c1cccc(Cl)c1)N1CCCC(C(=O)N2CCN(c3ccccc3)CC2)C1 (stereo unspecified) | 24* | -22% | 11% | -24% | 50*
COc1ccc(-c2nc(-c3ccccc3)c(-c3cc([N+](=O)[O-])ccc3C)[nH]2)cc1OC | -3 | 2% | / | ? | 20
Cn1c(N)c(C(=O)CSc2nnc(-c3ccccc3F)n2N)c(=O)n(C)c1=O | 0 | 2% | 10µM* | ? | -8
Cc1ccc(OCCCN2CCOCC2)cc1 | 20* | 4% | ? | 39% | 20*
O=C1N/C(=C/c2ccc(N3CCOCC3)o2)C(=O)N1c1cccc(Cl)c1 | 22* | 7% | -4% | -1% | 23
C/C(CC(=O)Nc1ccc([N+](=O)[O-])cc1)=N/NC(=O)C1C2CCCCC21 (stereo unspecified) | 19* | 2% | 5% | 7% | 36
CC1(C)CC(=O)C=C(Nc2ccc(Cl)c(Br)c2)C1 | 7 | -2% | ? | 9% | -2
O=C(Cc1ccc(-n2cccc2)cc1)NCc1cccs1 | -5 | 11% | ? | -7% | 26
CN=c1scc(-c2ccccc2F)n1/N=C(\C)c1cccnc1 | 48* | 2% | ? | 0% | 149*
O=C(Nc1nnc(-c2ccccc2Cl)o1)c1cccnc1 | 19* | -43% | 24% | 7% | 58*
O=C(/C=C/c1ccc([N+](=O)[O-])cc1)Nc1ncc([N+](=O)[O-])s1 | 34* | / | 2% | -61% | 95*
COc1cc(OC)c(OC)cc1CN1CCCC(C(=O)c2ccccc2SC)C1 (stereo unspecified) | -2 | -2% | 3.7µM* | -7% | 27
Cn1ncc(Br)c1C(=O)N/N=C/c1ccc(OS(=O)(=O)c2ccccc2)cc1 | 6 | 3% | -2% | 7% | 8
COC(=O)Nc1ccc(Oc2ccccc2)cc1 | 9.6* | -43% | ? | 18% | 24
COC(=O)[C@@]1(OC)C[C@@H]2O[C@@]1(C)n1c3ccccc3c3c4c(c5c6ccccc6n2c5c31)C(=O)N(C)C4 | 2 | / | / | / | i
COc1cc(CN2CCCC(C(=O)c3ccccc3SC)C2)cc(OC)c1 (stereo unspecified) | -6 | 7% | 12µM* | 0% | -10
Cc1c(C(=O)O)cccc1-c1ccc(/C=C2/NC(=O)N(c3ccccc3)C2=O)o1 | 28* | 5% | 8% | 33% | 40
CCOc1ccc2nc(SCC(=O)N3CCN(C(=O)c4ccco4)CC3)sc2c1 | 1 | -11% | / | 0% | -22
CCc1ccc(C2=NNC(=Nc3cccc(S(=O)(=O)N(C)C)c3)SC2)cc1 | 7 | 20% | ? | ? | -15
Cn1c(CC(=O)Nc2ccccc2)nnc1SCC(=O)NC1=NCCS1 | -6 | 9% | 2.6µM* | -1% | -11
CCN(Cc1nc2cc(Cl)ccc2c(=O)[nH]1)C(=O)c1nn(C)c(=O)c2ccccc12 | / | / | ? | 8.3µM* | /
CN(C[C@@H](CC1CCCCC1)N(C[C@H](Cc1ccccc1)N(CCc1ccccc1)N=O)N=O)N=O | -3 | 8% | 12µM* | ? | -11
O=C(Cn1cnc(Cl)c1Cl)c1ccc(F)cc1 | 2 | / | 92% | ? | 25
Cc1noc(C)c1S(=O)(=O)N1CCCC(C(=O)NCc2ccccc2Cl)C1 (stereo unspecified) | -2 | 0% | 5.9µM* | 1% | -7

Source: PubChem
